Structures are written as SMILES. More than one record can exist for a structure, and the calls need not agree. The source made the active and inactive calls. Rule for the calls: active = hit-call score of the fitted dose curve at least 0.9, where 1 is the maximum; inactive = score below 0.9.

By AC50 is commonly meant the midpoint of the concentration-response curve, whichever way the signal moves.

This assay deals with Hepatocyte nuclear factor 3-beta (Homo sapiens) (UniProt Q9Y261). Put plainly: ATG_FoxA2_CIS: Attagene CIS-FACTORIAL HepG2 Assay for human Forkhead box A2 (FOXA2) (AID 2282942). Particulars: HepG2 cis-reporter transcription factor activity, 24 h; actives raise or lower the signal. The procedure: ATG_CIS is a cell-based, multiplexed-readout assay that uses HepG2, a human liver cell line, with measurements taken at 24 hours after chemical dosing in a 24-well plate.ATG_FoxA2_CIS is one of 52 assay component(s) measured or calculated from the ATG_CIS assay. It is designed to make measurements of mRNA induction, a form of inducible reporter, as detected with fluorescence intensity signals by Reverse transcription polymerase chain reaction (RT-PCR) and Capillary electrophoresis technology.Data from the assay component ATG_FoxA2_CIS was analyzed into 1 assay endpoint. This assay endpoint, ATG_FoxA2_CIS, was analyzed with bidirectional fitting relative to DMSO as the negative control and baseline of activity. Using a type of inducible reporter, measures of mRNA for gain or loss-of-signal activity can be used to understand the reporter gene at the transcription factor-level as they relate to the gene FOXA2. Furthermore, this assay endpoint can be referred to as a primary readout, because this assay has produced multiple assay endpoints where this one serves a reporter gene function. To generalize the intended target to other relatable targets, this assay endpoint is annotated to the dna binding intended target family, where the subfamily is forkhead box protein.
Sequence of Hepatocyte nuclear factor 3-beta (Homo sapiens) (Q9Y261 whole entry, looked up): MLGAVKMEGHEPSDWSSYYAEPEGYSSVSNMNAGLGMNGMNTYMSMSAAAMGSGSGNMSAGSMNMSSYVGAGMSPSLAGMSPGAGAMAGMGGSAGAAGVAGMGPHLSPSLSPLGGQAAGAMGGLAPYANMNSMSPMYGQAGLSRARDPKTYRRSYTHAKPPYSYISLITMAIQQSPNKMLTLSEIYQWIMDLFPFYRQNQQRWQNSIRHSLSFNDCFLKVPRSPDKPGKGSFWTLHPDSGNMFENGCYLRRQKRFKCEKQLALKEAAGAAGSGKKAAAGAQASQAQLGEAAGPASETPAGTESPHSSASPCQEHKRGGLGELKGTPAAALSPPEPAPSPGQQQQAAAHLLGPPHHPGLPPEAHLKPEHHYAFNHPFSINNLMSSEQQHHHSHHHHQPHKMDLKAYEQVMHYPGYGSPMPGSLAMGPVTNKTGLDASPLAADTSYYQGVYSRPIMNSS
Human liver HepG2 cells are transiently transfected with multiple reporter transcription units (MRTUs) in 6-well plates using FuGene 6 reagent (Roche; 3 ml FuGene/1 mg DNA). The MRTU constructs are regulated by a cis-regulating element (promoter). […] A major difference between the CIS and TRANS system is that in CIS activities of endogenous TFs are measured, whereas the TRANS assay evaluates changes in activities of exogenous, chimeric NR-Gal4 proteins. […] At the end of 24 hour incubation, total RNA was isolated using TriZol reagent (Invitrogen). The isolated RNA is then reverse-transcribed using oligo(dT) primer and Mo-MLV reverse transcriptase (Invitrogen) with DNAse I (Ambion) treatment for 30 min. The one-tenth of the produced cDNA was amplified by PCR using Taq DNA polymerase (Invitrogen) and two reporter sequence-specific primers. The PCR products were fluorescently labeled by primer extension with 6-arboxyfluorescein (6-FAM) 5'-labeled reporter sequence-specific primer (2 min at 95 C, 20 s at 68 C and 10 min at 72 C) and these products were digested with 5U of HpaI (New England Biolabs) for 2h at 37 C. The fragments were purified using Qiaquick PCR columns (Qiagen), analyzed on an ABI 3130xL genetic analyzer (Applied Biosystems) with peak positions identified by using a set of X-rhodamine (ROX)-labeled MapMarker1000 molecular weight standards (BioVentures). The raw capillary electrophoresis data was processed using Attagraph software (Attagene).
On to `CC(C)(O)C(=O)c1ccccc1`, for which the molecule was called inactive. Consider `CC(C)(C)c1ccc(CCC=O)cc1`, for which the call was inactive.

Regarding `CN(Cc1cnc2nc(N)nc(N)c2n1)c1ccc(C(=O)N[C@@H](CCC(=O)O)C(=O)O)cc1`, the molecule was classed as inactive. For the molecule `O=C(F)C(F)(F)C(F)(F)C(F)(F)C(=O)F`, the call was inactive. The same measure, in the same setting: next, `CC(C)(C)c1ccc(O)c(O)c1`: “inactive”; `CCCCCCCCCCCC[N+](C)(C)CCCCCCCCCCCC`: “inactive”. In the case of `NC(C(F)(F)F)C(F)(F)F`, the molecule was called inactive. As for `Cc1ccccc1OCC(=O)O`, the AC50 is 26 µM (active). For the molecule `O=C(NCc1ncc(C(F)(F)F)cc1Cl)c1c(Cl)cccc1Cl`, the call was inactive. Same read-out and setting: next, `O=C(F)C(F)(F)C(F)(F)C(F)(F)C(F)F`: “inactive”; `c1cc[nH]c1`: “inactive”; `CN(CCO)S(=O)(=O)C(F)(F)C(F)(F)C(F)(F)C(F)(F)C(F)(F)C(F)(F)C(F)(F)C(F)(F)F`: “inactive”. Turning to `O=C(CCCN1CCC(O)(c2ccc(Cl)cc2)CC1)c1ccc(F)cc1`, the call was inactive. Still for that read-out and setting: to `CC(=O)Nc1ccc(O)cc1` belongs “inactive”; to `C=COC(=O)C(C)(C)CCCCCC`, “inactive”; to `NC(=NCCCCCCN=C(N)/N=C(\N)Nc1ccc(Cl)cc1)/N=C(\N)Nc1ccc(Cl)cc1`, “inactive”. With `CCCCCCCCCC=CCC1CC(=O)OC1=O` (stereo not given), the result was inactive. For `CCOC=C(C(=O)OCC)C(=O)OCC`, the result was inactive.

On to `COc1ccc(C#N)cc1`, for which the molecule was called inactive. For the molecule `O=CC(F)(F)C(F)(F)C(F)(F)C(F)F`, the molecule was classed as inactive.

In the case of `COC(=O)CC(C(C)=O)C(=O)OC` (stereo not given), the molecule was called inactive. Still for that read-out and setting: to `C=CCOCC(CO)(CO)CO` belongs “inactive”; to `CCOCCOCC`, “inactive”; to `CCC(=O)C=Cc1ccc(OC)cc1`, “inactive”. As for `c1cc2cccc3c4cccc5cccc(c(c1)c23)c54`, the call was inactive. As to `O=C(Nc1cccc([N+](=O)[O-])c1)c1cc2ccccc2cc1O`, the call was inactive. With `FCOC(C(F)(F)F)C(F)(F)F`, the molecule was called inactive. For the molecule `FC(F)(F)N1C(F)(F)C(F)(F)OC(F)(F)C1(F)F`, the molecule was classed as inactive. For the molecule `CC1CCC(CO)CC1` (stereo not given), the molecule was called inactive. Still for that read-out and setting: to `CC(C)c1c(C(=O)Nc2ccccc2)c(-c2ccccc2)c(-c2ccc(F)cc2)n1CC[C@@H](O)C[C@@H](O)CC(=O)O` belongs “inactive”; to `CC(C)(C)C1CCCCC1O` (stereo not given), “inactive”. `CCOC=O`: the outcome was inactive. Take `Cc1ccc(C(=O)c2ccccc2)cc1`: the outcome was inactive. On the same count and under the same terms, next, `O=C(C=C(O)C(F)(F)F)C(F)(F)F`: “inactive”. Still for that read-out and setting: next, `Brc1ccc(Oc2ccc(Br)cc2Br)cc1`: “inactive”; `CCCCCCCCCCCCCCCCCC[N+](C)(C)Cc1ccccc1`: “inactive”.

Regarding `CN(C)c1ccc(C(=C2C=CC(=[N+](C)C)C=C2)c2ccccc2)cc1`, the AC50 is 1.51 µM (active) and the molecule was called inactive. As to `COc1cccc(O)c1`, the result was inactive. In the case of `OCC(CO)(CBr)CBr`, the result was inactive.

The values above are taken from PubChem BioAssay (EPA / NIEHS).
